Pf apPOL block: Pf-apPOL DNA polymerase inhibition; Recombinant Pf-apPOL, molecular beacon fluorescence, 1.5 h; inhibition, % at 10 µM; 210,000 compounds, 0.25% hits; AID 1794808
mHTT CaM bind: mHTT-calmodulin interaction abrogation. inhibition, % at 15 µM. AID 1671202. 190,000 compounds, 3.6% hits. AlphaScreen His-mHTT/GST-CaM binding, luminescence. P42858
Each line names hits and unclear results; the compound was inactive in the other large screens. This is a sample that favours compounds with a hit; in the whole collection about 3.6% have one here. Rule as the data show it: active = inhibition above about 50%; inactive = the rest.

CN(C)C(=O)c1cc2c(s1)CCC(C(=O)Nc1ccc(Cl)cc1F)C2 (stereo not drawn)	none
NC1(CN2CCCCC2)CCCCC1	none (no result: Pf apPOL block)
CC1=CC(C)(C)Nc2cc(C(C)(C)C)c(O)cc21	mHTT CaM bind 95
CCN(Cc1ccncc1)C(=O)c1ccc(-c2cccc(Cl)c2)s1	mHTT CaM bind 74.6
O=C(c1ccsc1)N1CCCN(c2cc(-c3ccc4c(c3)OCO4)[nH]n2)CC1	none
COCCCNC(=O)c1cnn2c(C)c(Cc3ccccc3C)c(C)nc12	none
CS(=O)(=O)N1CCc2cc([N+](=O)[O-])ccc21	none
COc1ccc(CC(=O)N2CCc3c(c(C(=O)NCc4ccc(F)cc4)nn3C)C2)cc1	mHTT CaM bind 73.9
COc1ccc(C(CC(=O)N2CCCCC2)c2c(OC)cc(OC)c3ccc(=O)oc23)cc1 (stereo not drawn)	none
COc1cc(/C=C2\C(=O)Nc3ccc(Br)cc32)cc([N+](=O)[O-])c1O	mHTT CaM bind 96.0
O=C1Nc2ccc(I)cc2C1=Cc1cc(Br)c(O)c(Br)c1	none (no result: mHTT CaM bind)
COc1cc(OC)c(CNc2ccc3c(c2)OCO3)cc1Br	mHTT CaM bind 100
Cc1cc(C(=O)NCc2ccc(F)cc2)nc2cc(-c3ccccc3)nn12	none
CCOc1cc(/C=C2\Sc3ccccc3C2=O)cc(I)c1O	mHTT CaM bind 71
FC(F)(F)c1nnc(C2CCN(Cc3ccccn3)CC2)o1	none
COc1cccc(C2CC(c3ccc(Br)cc3)=NN2C(=O)c2ccncc2)c1OC (stereo not drawn)	mHTT CaM bind 61
COCCNC(=O)C(C)C1CCN(S(=O)(=O)c2c(C)noc2C)CC1 (stereo not drawn)	none
Cc1cccc(C)c1NC(=O)CN(C)S(=O)(=O)c1ccc2[nH]c3c(c2c1)CCCC3	none
Cc1cccc(NC(=O)CN2CCC3(CC2)N=C(c2ccccc2)C(=O)N3)c1	none
Cc1cccc(-n2cc(C3CCN(C(=O)C(C)C)CC3)cn2)c1	none
CCOc1ccccc1NC(=O)c1c(NCc2cccn2C)sc2c1CCC2	none
Cc1ccc(S(=O)(=O)c2cc3c(=O)n4cc(C)ccc4nc3n(Cc3ccco3)c2=N)cc1	none
COCCNC(=O)N1CCN(Cc2nc3cccnc3n2-c2ccccc2)CC1	none
Cc1ccc(OCC(=O)Nc2ccccc2)cc1C	none
CCc1ccc(C2CC(c3ccccc3Cl)Nc3nc(N)nn32)cc1 (stereo not drawn)	mHTT CaM bind 52
O=C(C[C@H]1C(=O)N(Cc2cccnc2)C[C@@H]1Cc1ccccc1)Nc1ccc(Br)cc1	none
COc1ccc(/C=C2\N=C(c3ccc(OC)c(Br)c3)OC2=O)c(OC)c1	none
O=C(Nc1ccc2c(c1)OCO2)N1CCC2(CC1)Nc1cc(F)ccc1-n1cccc12	mHTT CaM bind 68
O=C1c2cccc(Cl)c2C(=O)c2cccc(Cl)c21	none
Cc1cccc(N2C(N)=C(C#N)C(c3cc(Br)cs3)C3=C2CCCC3=O)c1 (stereo not drawn)	Pf apPOL block 80, mHTT CaM bind 51
COc1ccc(C2CC(=O)C3=C(C2)Nc2ccccc2NC3c2ccc(Cl)cc2)cc1OC (stereo not drawn)	none
O=C(c1ccc(-c2cccnc2)nc1)N1CCN(c2cccc(Cl)c2)CC1	mHTT CaM bind 76
O=C(NCc1ccccc1F)C1Cc2ccccc2N2CCN(c3cnccn3)CC12 (stereo not drawn)	mHTT CaM bind 84.0
COCCn1cc2c3c(cccc31)CN(C(=O)Cc1cccc(F)c1)CC2	none
Clc1ccc(CN2CCN(Cc3ccc(Cl)cc3)C2c2ccncc2)cc1	none (no result: Pf apPOL block)
O=C(Cn1cccc1)N1CCC(c2nnc(-c3ccco3)s2)CC1	none
OCCCn1c(-c2ccccc2)csc1=Nc1cccc(Cl)c1	mHTT CaM bind 92
Cc1cc(C)c(C#N)c(OC(=O)c2cccs2)n1	none (no result: mHTT CaM bind)
CN(C)c1ccc2[nH]c3c(C(=O)O)cc(=O)c(=O)c=3oc2c1	mHTT CaM bind 67 (no result: Pf apPOL block)
CSc1ccc(NC(=O)N2CCc3c(c(COc4ccccc4)nn3C)C2)cc1	none
NC(=O)c1oc2ccccc2c1NC(=O)C12CC3CC(CC(C3)C1)C2	mHTT CaM bind 100.2
Cn1c2c(c3ccccc31)CN(C(=O)c1cccs1)CC2	mHTT CaM bind 100
C=CCNC(=O)COc1ccc(Br)cc1C	none
Cc1ccc(C)c(NC(=O)N2CCC3(CC2)Nc2cc(F)ccc2-n2cccc23)c1	none
COc1ccc(Br)cc1C=C1Oc2c(ccc3c2CN(Cc2ccncc2)CO3)C1=O	none
CC1CC(=O)N(c2ccc(N3CCN(c4cccc(Cl)c4)CC3)c([N+](=O)[O-])c2)C1=O (stereo not drawn)	none
Cn1nc(COCc2ccccc2)c2c1CCN(S(=O)(=O)c1ccc3c(c1)CCC3)C2	mHTT CaM bind 56
O=C(c1ccccc1)N1CCN(c2ccc(F)cc2[N+](=O)[O-])CC1	none
CN(C)c1ccc(C2C(C#N)=C(N)N(c3ccc(Cl)cc3)C3=C2C(=O)CCC3)cc1 (stereo not drawn)	mHTT CaM bind 99.0
COc1cc(CN2COc3ccc4c(c3C2)OC(=Cc2ccco2)C4=O)cc(OC)c1OC	mHTT CaM bind 51
COc1ccccc1CNC(=O)CSc1nc2nc(C)c(Cc3ccccc3)c(C)n2n1	none
COc1ccc(C2C(C#N)=C(N)OC3=C2C(=O)CC(c2ccco2)C3)cc1O (stereo not drawn)	none
CCCN1CCN(C(=O)C2CCCN(c3nccc4sc(C)cc34)C2)CC1 (stereo not drawn)	none
CS(=O)(=O)Oc1ccc2c(c1)OC(=Cc1cccc([N+](=O)[O-])c1)C2=O	none
C=CCNCCOc1ccc(Br)cc1C	mHTT CaM bind 54
COc1ccc(N2C(=O)CSC2c2cccc([N+](=O)[O-])c2O)cc1 (stereo not drawn)	none
CC(O)(CNC(=O)C(=O)Nc1cccc(C(F)(F)F)c1)c1ccc2c(c1)OCO2 (stereo not drawn)	none
CC(CCc1ccccc1)NC(=O)c1ccccc1[N+](=O)[O-] (stereo not drawn)	none
Cc1cccc2c3c([nH]c12)CCC(NC(=O)CC(C)C)C3 (stereo not drawn)	none
Cc1cc(Cl)ccc1N(CC(=O)Nc1ccc(F)cc1)S(C)(=O)=O	none
O=C(Nc1ccc2cn[nH]c2c1)c1ccc([N+](=O)[O-])o1	none
CC1(C)C2CCC1(C)C(OCC(O)CN1CCN(Cc3ccccc3)CC1)C2 (stereo not drawn)	none
O=C1C2=C(Nc3ccccc3SC2c2ccccc2)c2ccccc21 (stereo not drawn)	mHTT CaM bind 73 (no result: Pf apPOL block)
O=C1CCCC2=C1C(c1ccc([N+](=O)[O-])cc1)C1C(=O)c3ccccc3C1=N2 (stereo not drawn)	none
O=C1CC(c2cccc([N+](=O)[O-])c2)CC2=C1C(c1ccc(Cl)cc1)Nc1ccccc1N2 (stereo not drawn)	mHTT CaM bind 58
c1cc2c(cc1C13CC4CC(CC(C4)C1)C3)c1c3n2CCNC3CCC1 (stereo not drawn)	mHTT CaM bind 99.9 (no result: Pf apPOL block)
O=C1c2ccccc2C(=O)c2c(O)ccc(O)c21	none
COc1ccc(NC(=O)CC(C)C)cc1N1CCCC1=O	none
COc1ccc(OC)c(CN2CCc3nc(N4CCC(C)CC4)ncc3C2)c1	mHTT CaM bind 52
COc1cccc(N2CCN(S(=O)(=O)c3ccc4[nH]c5c(c4c3)CCCC5)CC2)c1	mHTT CaM bind 55.4
COc1ccc(OC)c(Nc2nc(-c3cccc([N+](=O)[O-])c3)cs2)c1	none
CCc1ccc(O)c(N=Cc2cc([N+](=O)[O-])cc(Br)c2O)c1	none
